This is an account of results in PubChem BioAssay (NCATS).

Inconclusive results are not listed. Entries that show only a call come without a potency. Active and inactive are the calls of the source. Calls follow the shape of the dose curve; as a rule, active = well fitted cell-killing curve with a large enough effect; inconclusive = small, poorly fitted or top-dose-only effect; inactive = flat fitted curve, though single readings scatter.
Potency is read from the fitted curve at half-maximal effect.

The nature of this test: OV-SAHO Cancer Cell Toxicity qHTS against the NCATS CANVASS Library (AID 1347348). Also: nearly all actives have a fitted effect of over 55% in size. The following applies: OV-SAHO viability, CellTiter-Glo luminescence, 72 h; series mostly up to 38.3 µM. The method in brief: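 1000 cells/well; 4 h settle; 11-pnt titration; 72 h, 37 degrees C, 5% CO2; CellTiter-Glo, 15min RT; luminescence read.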
(In general: Quantitative high-throughput screening tests each substance at several concentrations.)
Consider `C/C=C/c1cc2c(c(=O)o1)C(=O)[C@@H](O)[C@H](C)O2`, for which the Potency was 16.7 µM (active).
As for `COc1cc2c(cc1OC)[C@@H](c1ccc3c(c1)OCO3)C(C)[C@@H](C)C2=O` (some centres undefined), the Potency result was “inactive”.
For the molecule `COc1cc2oc3ccccc3c(=O)c2cc1OC`, the Potency entry is “inactive”.
Then `COC(=O)[C@@]1(C)CCC[C@]2(C)c3cc(OC)ccc3CC[C@@H]12`, with “inactive”; and `O=C1CCC(=O)N(O)CCCCCNC(=O)CCC(=O)N(O)CCCCCNC(=O)CCC(=O)N(O)CCCCCN1`, with 11.8 µM (active); and `C[C@H](CCC(O)C(C)(O)CO)[C@@]1(O)CC[C@@]2(C)C3=C(CC[C@@]21C)[C@@]1(C)CCC(OC(=O)CCC(=O)O)C(C)(C)[C@@H]1CC3` (some centres undefined), with “inactive”.
Regarding `C=C[C@@](C)(O)CC[C@@H]1[C@@]2(C)CCCC(C)(C)[C@@H]2CC[C@@]1(C)O`, the Potency entry was “inactive”.
Regarding `COc1ccc([C@@H]2c3cc4c(cc3C(=O)[C@H](C)C2C)OCO4)cc1OC` (some centres undefined), the Potency result was “inactive”.
As for `CC1=C[C@H]2[C@H]3C(=O)C(c4ccc(O)cc4)=C[C@@]3(c3ccc(O)cc3)[C@@H]1C(=O)[C@]2(C)O`, the Potency result is “inactive”.
As to `C=C1C(=O)O[C@H]2[C@H]1CCC(C)=C1CC[C@@](C)(O)[C@@H]12`, the Potency was 18.8 µM (active).
With `C[C@H](c1cnc(N)[nH]1)c1ccc(O)c2[nH]cc(-c3cnc(-c4c[nH]c5ccccc45)c(=O)[nH]3)c12`, the Potency result was “inactive”.
With `COc1ccc([C@@H]2c3cc4c(cc3C[C@H](C)C2C)OCO4)cc1OC` (some centres undefined), the Potency entry was “inactive”.
In the case of `C[C@H]1CCC2(OC1)O[C@H]1C[C@H]3[C@@H]4CC(=O)[C@]5(O)C[C@H](O)CC[C@@]5(C)[C@H]4CC[C@@]3(C)[C@H]1[C@H]2C` (some centres undefined), the Potency entry is “inactive”.
The same measure for `C=C1C[C@H]2O[C@@H]3[C@@H]4[C@H](CC[C@@](C)(O)[C@@H]42)[C@H](C)COC3(C)[C@@H](OC(=O)CCCCCCC)CC1=O` (some centres undefined): 18.8 µM (active).
